LASV entry inh: qHTS for Inhibitors of binding or entry into cells for Lassa Virus. Lassa virus pseudotype entry inhibition, cell reporter. Potency, µM (doses to about 37.9 µM), hits mostly inhibitors. 1.2% of 300,000 active. AID 540256, 2011; calls by dose curve; tested in HEK293 cells; further: nearly all actives have a fitted effect of over 50% in size
Marburg entry inh: qHTS for inhibitors of binding or entry into cells for Marburg Virus | 1.8% of 300,000 active | Marburg virus pseudotyped entry inhibition, cell reporter | Potency, µM (top dose mostly 37.8 µM), usual class: inhibitors | AID 540276, 2011; calls by dose curve; tested in HEK293 cells
FMDV antiviral: High Throughput Screening for Foot and Mouth Disease Virus Antivirals; FMDV antiviral cell-based qHTS; Potency, µM (top dose mostly 57.9 µM), usual class: inhibitors; 1.2% of 410,000 active; AID 1159524, 2015; calls by dose curve; tested in HEK293T cells; further: read-out not given here; nearly all actives have a fitted effect of over 45% in size
HCMV inh: qHTS Assay for inhibitors of the human cytomegalovirus (HCMV); activity change, negative = inhibition, % at 57.5 µM; 4.5% of 410,000 active; HFF cells, HCMV-luciferase reporter, 72 h; hits give low values; in the data active means activity change below about -60%; inconclusive means no clear call, values can overlap the other calls; inactive means above about -39%
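Human foreskin fibroblasts infected with luciferase-reporter HCMV at MOI 1 PFU/cell, compounds at two doses. Luciferase measured 72 h post infection; normalized to buffer-only basal and Salinomycin (10uM) controls.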
HCV inhibitor: qHTS Assay for Inhibitors of Hepatitis C Virus (HCV) | Huh7.5.1 HCVcc-Cre infection, luciferase reporter, 44 h | Potency, µM (series often up to 41.8 µM), most hits filed as inhibitors | 3.4% of 340,000 active; active means well fitted inhibition curve with a large enough effect; inconclusive means small, poorly fitted or top-dose-only effect, or another doubt; inactive means no such curve, though single readings can be large or run the other way
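1,000 cells/well; 4 h culture; + compound; + HCVcc-Cre (~0.5 moi); 44 h; luciferase substrate, RT 15 min; read 15 sec.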
Numbers stand for hits; i = inactive; ? = inconclusive; nt = no result shown; ! = not confirmed by another sample; [ ] = dose if it differs, or a comment. The list is not random: actives were taken first. Their share in the collection is about 7.9%.

SMILES	LASV entry inh	Marburg entry inh	FMDV antiviral	HCMV inh	HCV inhibitor
COc1cccc(-c2cn3c(n2)sc2cc(C(=O)NCCc4ccccc4)ccc23)c1	i	nt	i	nt	nt
N#C/C(=C\c1ccccc1[N+](=O)[O-])C(=O)NCc1ccccc1	i	i	i	i	i
CCN(C(=O)C1=COCCO1)c1nc2c(C)cccc2s1	?	?	i	i	i[8.37 µM]
O=c1cc(-c2ccc(Cl)cc2)oc(=O)[nH]1	nt	nt	i	i	i
Cn1c(=O)oc2cc(S(=O)(=O)N3CCC(C(=O)N4CCN(c5ccc(F)cc5)CC4)CC3)ccc21	nt	nt	i	-61	i
COc1ccc2cc(CN(CC3CCCO3)C(=S)Nc3ccccc3)c(=O)[nH]c2c1 (centres undefined)	?	?	i	-72.8	?
CC(C)NCC(O)Cn1c2c(c3ccccc31)CCc1c-2cnn1-c1ccccc1 (centres undefined)	7.08µM	?	?	-103.5	?
CCC1(O)C(=O)OCc2c1cc1n(c2=O)Cc2cc3cc(O)ccc3nc2-1 (centres undefined)	nt	nt	i	-107.1	i
Cc1csc2ncnc(NC3CCN(Cc4ccccc4)CC3)c12	i	10µM	i	?	1.8µM
CCc1nn2c(=O)c(S(=O)(=O)Nc3ccc(C(C)C)cc3)c(C)nc2s1	i	i	i	-63.8!	i
CN1/C(=C/c2cc[n+](C)c3ccccc23)C=Cc2ccccc21	?	4µM	14µM	nt	?
CCn1nc(C)c(CN2Cc3ccccc3OC(c3ccccc3OC)C2)c1C (centres undefined)	nt	nt	i	nt	nt
Cc1ccc(-c2nc3ncccc3o2)cc1NC(=O)c1ccc([N+](=O)[O-])o1	i	i	i	nt	i
Cc1ccc(S(=O)(=O)c2nnn3c2nc(N2CCOCC2)c2ccccc23)cc1	nt	nt	i	i	11µM
C=CCC[C@H](Cc1ccc(F)cc1)C(=O)OC[C@H](C)NC(=O)[C@H](CC=C)CC(=O)NCCO	nt	nt	i	-69	i
COc1ccc(CNC(=O)CCCN2C(=O)CCn3nc(-c4cn(C)c5ccccc45)cc32)cc1	i	nt	i	i	nt
CCCCC(=O)N(CCOC)c1nnc(-c2cccnc2)s1	i	?	i	i	i
CCc1ccccc1N(CC)C(=O)c1c(C)oc2ncnc(N3CCOCC3)c12	i	nt	i	i	nt
Cc1cc(C)nc(SCC(=O)NC2=NN=C(c3ccc(Br)cc3)CS2)n1	i	i	?	-91.7	?
NC(=O)NC(=O)CSc1nc2sc(-c3ccccc3)cc2c(=O)n1-c1ccccc1	i	i	?	-70.0	i
CC(C)N(C(=O)[C@H]1C[C@H](CC(=O)NCCCN(C)C)C(=O)N2CCc3c([nH]c4cc(CCC(=O)N(C)C)ccc34)[C@]12C)C(C)C	nt	nt	i	i	0.32µM
Cc1cc(C)c(NC(=S)N2CCC(N(C)CC3CCCO3)CC2)c(C)c1 (centres undefined)	i	i	i	-72.4	i
CCOC(=O)c1cccc(NC(=O)c2cc3cc4ccc(C)cc4nc3o2)c1	i	i	i	i	nt
Cc1ccc(C)c(-n2sc3ccc(F)cc3c2=O)c1	nt	nt	?	-86.8	?
CCN(CC)c1nn2c(=O)c(C(=O)NCCc3cccc(C)c3)cnc2s1	?	nt	i	i	nt
SMILES	LASV entry inh	Marburg entry inh	FMDV antiviral	HCMV inh	HCV inhibitor
O=C(Nc1ncccn1)c1cc([N+](=O)[O-])cc([N+](=O)[O-])c1	i	i	i	i	i
CC(=O)c1ccc(NC(=O)c2ccc([N+](=O)[O-])o2)cc1	nt	nt	i	-105	?
Fc1ccc(-n2cc(-c3ccccc3)c3c(NN4CCOCC4)ncnc32)cc1	?	?	i	?	?
COc1ccc(CN2CCCC(n3cc(C(=O)N4CCCCC4)nn3)C2)c(OC)c1C (centres undefined)	nt	nt	i	nt	nt
COc1ccc(COC(=O)NN=C2C[C@@H](O)[C@@H](O)[C@@H]3[C@H]4C(=O)N(Cc5ccc6c(c5)OCO6)C(=O)[C@@H]4CC[C@H]23)cc1	0.27µM	i	nt	nt	nt
Cc1cc(NC(=O)CCCS(=O)(=O)c2nc(-c3cccs3)cc(C(F)(F)F)n2)no1	?	?	?	i	11µM
Cc1cccc(C(=O)N2CCC(=O)N(C(COCc3cccc(Cl)c3)Cc3ccccc3)CC2)c1 (centres undefined)	8.2µM	i	i	i	i[8.37 µM]
O=C(CN1CCN(Cc2ccc(F)cc2Cl)C1=O)NCCCN1CCOCC1	nt	nt	i	i	i
Fc1ccc(Nc2nc(N3CCOCC3)c3ccccc3n2)cc1	?	16µM	?	i	i
COC(=O)N[C@@H](c1cccc(C)c1)[C@]1(C(C)=O)CCCC1=O	nt	i	nt	nt	nt
O=[N+]([O-])c1ccc(NC(=S)NCCc2ccccc2)cc1	?	?	i	-96	?
O=C(c1ccc(Br)cc1)C(CN1CCOCC1)c1ccccc1 (centres undefined)	?	?	18µM	i	i
O=C(c1ccc(Cl)c(S(=O)(=O)N2CCc3ccccc32)c1)N1CCN(c2ccccc2O)CC1	?	?	?	i	?
COc1ccccc1/C=C/C(=O)c1ccc(Cl)cc1	i	i	i	i	?
Cc1c(Cl)cccc1-c1ccc(C(=O)Nc2ccc3oc(-c4cccnc4)nc3c2)o1	i	nt	?	?	nt
C[C@@H](c1ccccc1)N1C[C@H]2CCCN2c2cc(Br)ccc2S1(=O)=O	?	nt	i	i	11.2µM
COc1cccc(C(=O)Nc2cccc(NC(=O)c3ccc(Cl)cc3Cl)c2)c1	?	nt	i	?	nt
CN(Cc1ccccc1Cl)C(=O)c1cc2ccccc2o1	?	i	i	i	i
COCCCNC(=O)CSC1=Nc2ccccc2C2=NC(c3ccccc3)C(=O)N12 (centres undefined)	i	i	i	-64	i
CC(C)OC(=O)CSc1nnc(CNc2cccc(Cl)c2)n1C	i	i	i	i	i
O=C(NCC1CCC2(CCN(Cc3cccc4cccnc34)CC2)O1)c1ccco1 (centres undefined)	nt	nt	i	nt	nt
COC(=O)/C=C/[C@@H](CC1CCCC1)NC(=O)C(F)(F)F	nt	nt	nt	i	nt
Cn1nnc2c[n+](CC(=O)c3ccc4ccccc4c3)cc(Br)c21	?	11.2µM	?	-96.7	?
CCCN(CCC)CCNC(=O)C1CCCN(S(=O)(=O)c2ccc3c(c2)oc(=O)n3C)C1 (centres undefined)	i	i	i	i	nt
C=CC[C@@H](CC(=O)N[C@@H](CO)Cc1ccccc1)C(=O)N[C@H](COC(=O)[C@@H](CC=C)CC(=O)OC(C)(C)C)Cc1c[nH]c2ccccc12	nt	nt	35µM	i	?
Cc1cc(C(=O)COc2cccnc2[N+](=O)[O-])c(C)n1Cc1ccco1	i	?	i	i	?
O=c1c2ccccc2nc(/C=C/c2cccc3ccccc23)n1-c1ccccc1Cl	i	nt	22.4µM	?	nt
CCN(CC)CCNc1cccc2sc3ccccc3c(=O)c12	nt	nt	?	i	nt

Screens deposited in PubChem by National Center for Advancing Translational Sciences (NCATS).
